This is part of a sample that, as a whole, favours compounds with a hit. Of some 83,000 tested, about 20% had one in any assay.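 A percent growth of 40 corresponds to 60% growth inhibition; 0 means no net growth; -100 means all cells died. Active threshold: below 10.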 A number with no mark means an inactive call. The source made the active and inactive calls.
system: OVCAR-3 ovarian; experiment: NCI-60 one-dose screen, 48 h (100 = growth as untreated, 0 = no growth, -100 = all killed); settings: 10 µM
Protocol: Growth inhibition of the OVCAR-3 human tumor cell line is measured as a screen for anti-cancer activity. Cells are grown in 96 well plates and exposed to the test compound for 48 hours. Compounds are tested at a single concentration, which is 10^-5 M for most compounds. The reported endpoint is percent growth (GI% or GIPRCNT), where numbers from 0 - 100% represent growth inhibition, and numbers from -100% - 0 represent cell death. For example, a value of 40 represents 60% growth inhibition. A value of 0 means no net growth occurred over the course of the experiment. A value of -40 indicates 40% of cells at the beginning of the experiment died by the end of the experiment. A value of -100 means all cells are dead at the end of the experiment.
NCI-60 Human Tumor Cell Lines Screen was performed using the standard one-dose NCI protocol, which is described in more detail at https://dtp.cancer.gov/discovery_development/nci-60/default.htm.
Compounds with GIPRCNT values below 10 were considered active. Activity score was based on GIPRCNT using the following formula: […]
Score is 0 for GIPRCNT values of 100 or above, 50 for GIPRCNT values of 0, and 100 for GIPRCNT values of -100.

Point of comparison: `CC(C)(C)c1ccc(S(=O)(=O)N[C@H]2CC[C@H]3[C@@H]4CCc5cc(O)c([N+](=O)[O-])cc5[C@H]4CC[C@]23C)cc1`, growth 53.7%. Against it:
- C[C@@H](O)[C@H]1C(=O)N2C(C(=O)O)=C(SC3CN[C@H](C(=O)N(C)C)C3)[C@H](C)[C@H]12 (stereo not given in full) — higher, 116%
- COc1cc(C2CC(c3ccc4c(c3)OCO4)=NN2c2ccccc2)cc(OC)c1OC (stereo not given) — higher, 89.8%
- CCOC(=O)C1=CSC2=NC3=C(CCC/C3=C\c3ccc(Cl)cc3)C(c3ccc(Cl)cc3)N12 (stereo not given) — higher, 100%
- O=C(CSc1nnc(-c2ccc(Cl)cc2)o1)Nc1ccc(C(=O)/C=C/c2ccc(Cl)cc2)cc1 — higher, 103%
- COc1ccc2c(c1)CC=C1[C@@H]2CC[C@]2(C)C(=O)/C(=N/O)C[C@@H]12 — higher, 106%
- CC(C)(C)OC(=O)N1CCc2c(sc3ncnc(N/N=C/c4cccc(Br)c4)c23)C1 — higher, 61.5%
- Cc1c(C(N)=O)sc2c1c(=O)n(Cc1ccccc1)c1nnc(-c3ccc(Br)cc3)n21 — lower, 49.5%
- Cc1ccc(NC(=O)N2CCCCC2)cc1[N+](=O)[O-] — higher, 115%
- COc1cc(C(=O)n2nc(-c3cc(OC)c(OC)c(OC)c3)nc2N)cc(OC)c1OC — higher, 101%
- O=c1cn[nH]c2ccc(Br)cc12 — higher, 105%
- CCOC(=O)CN(c1sc(C)c(C)c1C(=O)OCC)S(=O)(=O)c1ccc(C)cc1 — higher, 109%
- O=C1OC(C(Cl)(Cl)Cl)OC1C(Cl)(Cl)Cl (stereo not given) — higher, 109%
- Cc1cc(Br)nnc1Br — higher, 112%
- COc1ccc(/C=C/c2nnc(/C=C/c3ccc(OC)c(OC)c3)o2)cc1OC — lower, 17.6%
- CCCCCCCCCCOC(c1ccccc1)c1ccccc1 — higher, 99.5%
- CC(C)(C)OC(=O)CC(S(=O)(=O)c1ccccc1)S(=O)(=O)c1ccccc1 — lower, 48.3%
- CC(C)=CCC/C(C)=C/CC/C(C)=C/CC/C=C(\C)CC/C=C(\C)CCC(=O)Nc1ccn(C2OC(CO)C(O)C2(F)F)c(=O)n1 (stereo not given) — lower, 40.2%
- CCNc1nc(C(F)(F)F)nc2c1sc(=S)n2-c1ccccc1 — higher, 107%
- CS(=O)(=O)c1nccc(-c2c(-c3ccc(OCCc4ccccc4)cc3)nc3sccn23)n1 — higher, 104%
- Cc1nn(-c2ccc(-c3ccc(OC(F)(F)F)cc3)cc2)c2nc(Cc3ccccc3)nc(N)c12 — lower, 46.5%
- CCNCC(=O)Nc1ccc(C(=O)OCC)cc1 — higher, 99.9%
- Nc1nccc(OCCO)n1 — higher, 105%
- CCCCCCCCCCCC[n+]1c(C)cc(N)c2ccccc21 — lower, 18%
- Nc1ccn(Cc2nnc(CCC(=O)c3nc4ccccc4[nH]3)o2)c(=O)n1 — higher, 102%
- O=C(N/N=C/c1ccc(Cl)cc1)c1ccc(Cc2n[nH]c(=O)c3cccnc23)cc1 — higher, 106%
- COc1ccc(C2=Cn3c(CCC(=O)c4nc5ccccc5[nH]4)nnc3SC2)cc1 — higher, 113%
- CCn1c2ccc(O)cc2c2c(C)c3c[n+](C)ccc3c(C)c21 — lower, 37.8%

`C/C(=C/CCC(C)[C@@H]1CC[C@]2(C)C3=C(CC[C@@]12C)[C@@]1(C)CCC(=O)C(C)(C)[C@@H]1CC3)C(=O)O` (stereo not given in full) was tested, and the growth was -96% (active).
For `COc1ccc2c(c1)C(=O)/C(=C/c1ccc([N+](=O)[O-])o1)O2`, the growth was -84.5% (active).
In the case of `CCN1CCN(CCC(=O)Nc2cccc(-n3cc(-c4ccncc4)c(-c4ccc(Cl)c(OC)c4)n3)c2)CC1`, the growth is reported as 7.41% (active).
With `COc1cc(C(=O)/C=C/c2c[nH]c3ccccc23)cc(OC)c1OC` the growth was -8.84% (active).
With `O=C(CCCCCCC(=O)Nc1ccccc1)NO` the growth was -1.79% (active).
With `CCCCC(CC)CN=C(N)NC(N)=NCCCCCCN=C(N)NC(N)=NCC(CC)CCCC` (stereo not given) the growth was -83.6% (active).
In the case of `COc1cc2c3c(n(C4CCN(C)CC4)c(=O)c2cc1OC)-c1cc2c(cc1C3=O)OCO2`, the growth is reported as -72% (active).
With `COc1cc2cc(Oc3ccc(NC(=O)c4ccc(Cl)c(C(F)(F)F)c4)cc3)c(C)nc2cc1OC` the growth was 0% (active).
For `O=C1c2ccccc2C(=O)c2c1ccc(C(Br)Br)c2Cl`, the growth was -13.8% (active).
`CCCN(CCC)C(=O)[C@H](CC)[C@@H]1CC[C@@H](C)[C@@H]([C@H](C)[C@@H](O)[C@@H](C)C(=O)[C@H](CC)C2O[C@]3(C=C[C@@H](O)[C@]4(CC[C@@](C)([C@H]5CC[C@](O)(CC)[C@H](C)O5)O4)O3)[C@H](C)C[C@@H]2C)O1` (stereo not given in full) was tested, and the growth was 2.11% (active).
With `Cc1ccc(C(SCC(N)C(=O)O)(c2ccc(C)cc2)c2ccc(C)cc2)cc1` (stereo not given) the growth was -42.6% (active).
For `C=CCNCCN1C(=O)c2ccc3c4c(ccc(c24)C1=O)C(=O)N(CCNCC=C)C3=O`, the growth was -22.5% (active).

From PubChem BioAssay (NCI)
